{"source": "PubChem BioAssay AID624417", "about": "(National Center for Advancing Translational Sciences (NCATS), 2012)", "note": "Among all 410,000 compounds or so, about 6,400 (1.6%) were called active. Roughly 20% stayed inconclusive and do not appear here. For the sample, actives were picked, then their nearest neighbours and some compounds at random. Unmarked numbers belong to inactive results. The call rests on the fitted dose curve; in most records, active means well fitted inhibition curve with a large enough effect; inconclusive means small, poorly fitted or top-dose-only effect; inactive means no such curve, though single readings can be large or run the other way. On the % scale 0 is the no-effect control and ±100 the full control effect; potency means the concentration at half of the fitted maximal effect.", "data": [{"target": "Glucagon-like peptide 1 receptor (Homo sapiens) (UniProt P43220)", "sequence (P43220 whole entry, looked up)": "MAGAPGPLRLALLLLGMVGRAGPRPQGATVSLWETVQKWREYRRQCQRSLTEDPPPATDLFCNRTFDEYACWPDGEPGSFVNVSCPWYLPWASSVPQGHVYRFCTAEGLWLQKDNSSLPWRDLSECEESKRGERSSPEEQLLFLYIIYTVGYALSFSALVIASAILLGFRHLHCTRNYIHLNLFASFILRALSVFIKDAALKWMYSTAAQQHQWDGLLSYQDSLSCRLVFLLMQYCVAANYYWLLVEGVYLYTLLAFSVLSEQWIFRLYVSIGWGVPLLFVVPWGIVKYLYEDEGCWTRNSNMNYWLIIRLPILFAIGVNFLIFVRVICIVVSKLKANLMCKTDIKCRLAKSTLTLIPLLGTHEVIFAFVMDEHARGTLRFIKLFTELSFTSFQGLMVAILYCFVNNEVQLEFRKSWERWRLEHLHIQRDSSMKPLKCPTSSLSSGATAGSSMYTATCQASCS", "assay": "qHTS of GLP-1 Receptor Inverse Agonists (Inhibition Mode); further: nearly all actives have a fitted effect of over 55% in size", "conditions": "HEK293 GLP-1R CRE-luciferase, luminescence, 24 h, GLP-1R form is constitutively active; series mostly up to 38.3 µM; activity change, negative = inhibition: at the top concentration", "from_the_text": "The overall goal of this project was to develop a novel assay for discovering small molecule ligands for class B1 G protein-coupled receptors (GPCRs). Very few agonists (or inverse agonists in inhibition mode) with generally weak activity for this entire group of physiologically important receptors are known to date. To establish proof-of-principle that this critical bottleneck can be overcome with a suitable screening approach, our studies focused on the class B1 receptor for glucagon-like peptide-1 (GLP-1R), a potential therapeutic target for diabetes and neurodegenerative disease. The assay was developed using a cell-based functional readout. Toward this goal, stably transfected HEK293 cell clones were established that co-express (i) a cAMP-responsive luciferase reporter gene, and (ii) constitutively active GLP-1R that upon ligand interaction inhibit (inverse agonists) the luciferase activity. In addition, two control cell lines were developed: (i) one that express only the cAMP-responsive reporter gene to enable initial exclusion of GLP-1R independent effects of candidate probes; and (ii) one with the reported gene cloned with another constitutively active orphan receptor GPR119 to enable exclusion of GLP-1R independent inhibitor effects of candidate inverse agonists. To that end, this assay was optimized for 1536-well format and screened against the MLSMR. […] NIH Molecular Libraries Probe Production Network [MLPCN] NIH Chemical Genomics Center [NCGC] Grant: NS064851 PI Name: Martin Beinborn, Tufts Medical Center\nSix ul of cell suspension (200 cells/uL in DMEM + 10% Nu serum + 1% pen-strep) is dispensed in a white solid 1536-well plate. The plates are incubated for 12 hours at 37 deg C at 5% CO2 followed by addition of 23 nL compounds. After 24 hr incubation at 37 deg C and 5% CO2, 3 uL of luciferase assay detection reagent is added. A luminescence read is obtained on the PerkinElmer Viewlux after 12 min incubation at room temperature.", "units": {"activity change, negative = inhibition": "%"}, "values": [{"smiles": "O=C1OC(Oc2ccc(Br)cc2)(c2ccccc2)c2ccccc21", "note": "(stereo unspecified)", "Potency": "10 µM (active)"}, {"smiles": "O=C(OCc1cn([C@H]2C[C@H](c3ccccc3)N(C(=O)c3cccs3)C[C@@H]2O)nn1)c1ccccc1", "activity change, negative = inhibition": -9.16}, {"smiles": "COc1ccc(CC(N)c2csc(NC(=O)NC(c3ccccc3)c3ccccc3)n2)cc1", "note": "(stereo unspecified)", "activity change, negative = inhibition": -7.52}, {"smiles": "CN1OC[C@@H]2CN(C(=O)c3cccnc3)[C@H](c3ccc(N4CCCCC4)cc3)C[C@@H]21", "activity change, negative = inhibition": 22.9}, {"smiles": "Nc1cc(C(=O)N2CCN(c3ccccc3Cl)CC2)ccc1N1CC2CC(C1)c1cccc(=O)n1C2", "note": "(stereo unspecified)", "activity change, negative = inhibition": 1.93}, {"smiles": "Cc1ccc(S(=O)(=O)N(C)C)cc1NC(=O)COC(=O)c1c(C)noc1C", "activity change, negative = inhibition": 2.65}, {"smiles": "COCCCNC(=O)c1ccc(-c2c(C)noc2C)c2ccoc12", "activity change, negative = inhibition": -5.17}, {"smiles": "Cc1ccc([N+](=O)[O-])cc1S(=O)(=O)N1CCCN(C)CC1", "activity change, negative = inhibition": -5.16}, {"smiles": "CC(C)N(C(=O)[C@H]1C[C@H](CC(=O)NCCC2=CCCCC2)C(=O)N2CCc3c([nH]c4cc(CCC(=O)N(C)C)ccc34)[C@]12C)C(C)C", "activity change, negative = inhibition": -32.8}, {"smiles": "N#CCCC(C#N)(c1cccnc1)N1CCOCC1", "note": "(stereo unspecified)", "activity change, negative = inhibition": -2.69}, {"smiles": "O=C(NCc1ccc2c(c1)CCN2C(=O)c1ccccc1)c1ccccc1", "activity change, negative = inhibition": 0.837}, {"smiles": "Nc1nc2cc(Cl)ccc2n1N", "activity change, negative = inhibition": -52.9}, {"smiles": "CCCN1CCc2nc(N3CCN(C)CC3)ncc2C1", "activity change, negative = inhibition": -13.3}, {"smiles": "COc1nc(NC2CCCCC2)nc(N2CCCCCC2)n1", "Potency": "5.01 µM (active)"}, {"smiles": "O=C(NCCN1CCOCC1)c1ccc2c(c1)N(Cc1cccc(Cl)c1)C(=O)c1ccccc1S2(=O)=O", "activity change, negative = inhibition": -27.9}, {"smiles": "CC(OC(=O)c1cccc(S(=O)(=O)N2CCOCC2)c1)C(=O)NCC1CCCCC1", "note": "(stereo unspecified)", "activity change, negative = inhibition": -10.6}, {"smiles": "CC1(C)NC(=O)N(CC(=O)Nc2ccc(-c3ccccc3)cc2)C1=O", "activity change, negative = inhibition": 0.129}, {"smiles": "CN(Cc1ccccc1)C(=O)CCC1CCN(C(=O)c2ccco2)CC1", "activity change, negative = inhibition": 5.45}, {"smiles": "CCC(C(=O)Nc1c(C)cccc1C)n1c(-c2cc(C)cs2)nc2ccccc21", "note": "(stereo unspecified)", "activity change, negative = inhibition": -9.76}, {"smiles": "COc1ncnc2c1ncn2CCCNCCN1CCOCC1", "activity change, negative = inhibition": 6.67}, {"smiles": "Cc1onc(-c2ccccc2Cl)c1C(=O)NCCn1ccc2ccccc21", "Potency": "6.31 µM (active)"}, {"smiles": "CC(=O)Nc1cncc(-c2ccccc2CO)n1", "activity change, negative = inhibition": 7.46}, {"smiles": "CCOc1ccc(OCC)c(NC(=O)CN(C)S(=O)(=O)c2cccc3nsnc23)c1", "Potency": "6.31 µM (active)"}, {"smiles": "COc1ccc2sc(-c3ccc(S(C)(=O)=O)cc3)c(-c3ccc(C(N)=O)cc3)c2c1", "activity change, negative = inhibition": -10.9}, {"smiles": "COc1ccc2[nH]c(=O)c(CN(Cc3cccnc3)S(=O)(=O)c3ccccc3F)cc2c1", "Potency": "5.01 µM (active)"}, {"smiles": "COc1ccc(Nc2nnc(C)c3ccccc23)cc1", "activity change, negative = inhibition": 17.4}, {"smiles": "O=NN(CCCl)C(=O)NCCc1cccc[n+]1[O-]", "activity change, negative = inhibition": 13.9}, {"smiles": "COC(=O)c1ccc2nc(-c3ccc(Cl)cc3)c(Cc3cccc(F)c3)n2c1", "activity change, negative = inhibition": 3}, {"smiles": "CCc1ccccc1NC(=O)/C(=C/c1ccccc1)c1ccccc1", "Potency": "11.2 µM (active)"}, {"smiles": "O=C(NCc1ccccc1)C1c2ccccc2OCC(=O)N1CCCN1CCOCC1", "note": "(stereo unspecified)", "activity change, negative = inhibition": 20.2}, {"smiles": "COC(=O)[C@]12CCCCC=C1N(Cc1ccco1)C(=O)[C@H](CC(=O)NCCCCc1ccccc1)C2", "activity change, negative = inhibition": -33.9}, {"smiles": "CCN1C(=O)[C@H]2[C@@H](c3ccc(-c4ccc(OC)cc4)cc3)N[C@@](Cc3ccccc3)(C(=O)OC)[C@H]2C1=O", "activity change, negative = inhibition": -7.01}, {"smiles": "COc1ccc(CN(CC(=O)NC2CCCC2)C(=O)CCC(=O)Nc2cc(C)on2)cc1", "activity change, negative = inhibition": -8.66}, {"smiles": "COc1cc2c(cc1O)C(SC)=NC(C)(C)C2", "Potency": "10 µM (active)"}, {"smiles": "CCOc1cc(/C=N/NC(=O)c2c(C)nc3ccc(Cl)cn23)ccc1O", "activity change, negative = inhibition": 1.83}, {"smiles": "CC(=O)c1nn(-c2ccccc2)c(=Nc2ccccc2)cc1C", "activity change, negative = inhibition": 1.43}, {"smiles": "Cc1nc(NC(=O)c2ccc3c(c2)OCCO3)ccc1Br", "activity change, negative = inhibition": -8.07}, {"smiles": "CC1CCc2noc(NC(=O)c3ccc([N+](=O)[O-])cc3)c2C1", "note": "(stereo unspecified)", "activity change, negative = inhibition": -25.2}, {"smiles": "O=C(CSc1ccc(Cl)cc1)NC1CC1", "activity change, negative = inhibition": 2.92}, {"smiles": "COC(=O)[C@]12CCCCC=C1N(Cc1ccco1)C(=O)[C@H](CC(=O)NCC1CCCCC1)C2", "activity change, negative = inhibition": -13}, {"smiles": "Oc1cccc(/C=N/Nc2ccc(Cl)nn2)c1O", "Potency": "1.12 µM (active)"}, {"smiles": "Oc1ccccc1-c1nc2ccc(Cl)cn2c1Nc1ccc2c(c1)OCCO2", "activity change, negative = inhibition": 4.4}, {"smiles": "CC(=O)NCCNC(=O)c1cc(-c2cccc3ccccc23)nc2ccccc12", "activity change, negative = inhibition": 14}, {"smiles": "CC(C)(C)OC(=O)N[C@H](C(=O)OC(C)(C)C)c1ccc(Br)cc1", "Potency": "10 µM (active)"}, {"smiles": "CCOc1ccc(Cl)cc1-c1cc(C(=O)NCc2cccs2)[nH]n1", "activity change, negative = inhibition": -27.5}, {"smiles": "O=C(CN1CCN(Cc2ccc(Cl)cc2)C1=O)NCc1ccc(F)cc1", "activity change, negative = inhibition": -5.81}, {"smiles": "C[C@H](O)[C@@H]1C(=O)N2CCc3c([nH]c4ccccc34)[C@@H]2C[C@@H]1N(C)C(=O)Nc1ccc(F)cc1", "activity change, negative = inhibition": -27.5}, {"smiles": "CC1(C(=O)Nc2ccccc2Br)CCN1C(=O)CC1CC1", "note": "(stereo unspecified)", "activity change, negative = inhibition": 8.34}, {"smiles": "CC(C)(C)c1ccc(S(=O)(=O)NC(=O)C2(C)CCN2C(=O)CC2CC2)cc1", "note": "(stereo unspecified)", "activity change, negative = inhibition": -9.62}, {"smiles": "CCNC(=S)Nc1cccc(Cl)c1C", "activity change, negative = inhibition": -2.4}, {"smiles": "CC1(C(=O)NCc2ccccc2)CN(S(C)(=O)=O)CC(=O)N1CC(F)(F)F", "note": "(stereo unspecified)", "activity change, negative = inhibition": -0.0418}]}]}
